Test results published in PubChem BioAssay AID1159580 (chemical genetic matrix, 2015).
Values joined by “and” are separate entries in the source; they are usually repeats but may differ in a detail not shown here. Identical values can stand only once. In all, about 5,500 compounds went through this assay and about 2,000 (36%) were called active. Inconclusive results (about 18%) are left out. Cut-off read from the data, not from the text of the source: active = normalized growth mostly below about 0.91 (no sharp cut-off); inconclusive = no clear call, values can overlap the other calls; inactive = mostly above about 0.92. Some of the results follow.

Experiment: chemical genetic growth profiling, strain panel (AID 1159580);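 note: tested at 20 µM; growth read once vehicle control cultures reached saturation at 30 °C; 1 = growth at the plate median or of vehicle wells; lower values mean less growth of the strain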
Conditions: growth OD

Measured: normalized growth

C[N+]1(CCCCC[N+]2(C)CCCC2)CCCC1
inactive: S. cerevisiae deletion strains, locus YJR043C, strain POL32, stronger effect = lower value 1.01 | S. cerevisiae deletion strains, locus YJR075W, strain HOC1, stronger effect = lower value 1.02 and 0.994 | S. cerevisiae deletion strains, locus YKL009W, strain mrt4, stronger effect = lower value 1.04 | S. cerevisiae deletion strains, locus YKL068W, stronger effect = lower value 1.01 | S. cerevisiae deletion strains, locus YKL085W, strain MDH1 (second series), stronger effect = lower value 1.01 | S. cerevisiae deletion strains, locus YKL085W, strain MDH1, stronger effect = lower value 1.01 | S. cerevisiae deletion strains, locus YKL160W, strain elf1, stronger effect = lower value 1.01 | S. cerevisiae deletion strains, locus YKL190W, strain CNB1, stronger effect = lower value 1.01 | S. cerevisiae deletion strains, locus YKR001C, strain vps1, stronger effect = lower value 1.01 | S. cerevisiae deletion strains, locus YKR026C, strain gcn3, stronger effect = lower value 1 | S. cerevisiae deletion strains, locus YKR091W, strain srl3, stronger effect = lower value 1 | S. cerevisiae deletion strains, locus YLL001W, strain dnm1, stronger effect = lower value 1 | S. cerevisiae deletion strains, locus YLL026W, stronger effect = lower value 0.992 | S. cerevisiae deletion strains, locus YLL041C, strain sdh2, stronger effect = lower value 0.999 | S. cerevisiae deletion strains, locus YLR027C, strain aat2, stronger effect = lower value 0.992 | S. cerevisiae deletion strains, locus YLR039C, strain RIC1, stronger effect = lower value 1.02 | S. cerevisiae deletion strains, locus YLR058C, strain SHM2, stronger effect = lower value 1.01 | S. cerevisiae deletion strains, locus YLR102C, strain apc9, stronger effect = lower value 1.02 | S. cerevisiae deletion strains, locus YLR221C, strain rsa3, stronger effect = lower value 1 | S. cerevisiae deletion strains, locus YLR258W, strain gsy2, stronger effect = lower value 0.998 | S. cerevisiae deletion strains, locus YLR262C, strain YPT6 (second series), stronger effect = lower value 1.03 | S. cerevisiae deletion strains, locus YLR262C, strain YPT6, stronger effect = lower value 1.03 | S. cerevisiae deletion strains, locus YLR268W, strain sec22, stronger effect = lower value 1.03 | S. cerevisiae deletion strains, locus YLR320W, strain mms22, stronger effect = lower value 0.993 | S. cerevisiae deletion strains, locus YLR330W, strain CHS5, stronger effect = lower value 1 | S. cerevisiae deletion strains, locus YLR342W, strain FKS1 (second series), stronger effect = lower value 1.01 | S. cerevisiae deletion strains, locus YLR342W, strain FKS1, stronger effect = lower value 0.995 | S. cerevisiae deletion strains, locus YLR357W, strain rsc2, stronger effect = lower value 0.963 | S. cerevisiae deletion strains, locus YLR370C, strain arc18, stronger effect = lower value 1 | S. cerevisiae deletion strains, locus YLR371W, strain rom2, stronger effect = lower value 1.03 | S. cerevisiae deletion strains, locus YLR384C, strain iki3, stronger effect = lower value 0.992 | S. cerevisiae deletion strains, locus YLR418C, strain cdc73, stronger effect = lower value 1.02 | S. cerevisiae deletion strains, locus YML016C, strain PPZ1, stronger effect = lower value 1.01 | S. cerevisiae deletion strains, locus YML032C, strain rad52, stronger effect = lower value 1.03 | S. cerevisiae deletion strains, locus YML120C, strain ndi1, stronger effect = lower value 0.99 | S. cerevisiae deletion strains, locus YML124C, strain tub3, stronger effect = lower value 1.02 | S. cerevisiae deletion strains, locus YMR058W, strain fet3, stronger effect = lower value 0.999 | S. cerevisiae deletion strains, locus YMR078C, strain ctf18, stronger effect = lower value 1.03 | S. cerevisiae deletion strains, locus YMR125W, strain sto1, stronger effect = lower value 0.979 | S. cerevisiae deletion strains, locus YMR129W, stronger effect = lower value 0.999 | S. cerevisiae deletion strains, locus YMR205C, strain PFK2, stronger effect = lower value 1.01 | S. cerevisiae deletion strains, locus YMR223W, strain ubp8, stronger effect = lower value 1 | S. cerevisiae deletion strains, locus YMR231W, strain pep5, stronger effect = lower value 0.993 | S. cerevisiae deletion strains, locus YMR263W, strain SAP30, stronger effect = lower value 1.01 | S. cerevisiae deletion strains, locus YMR307W, strain GAS1, stronger effect = lower value 1 and 1.02 | S. cerevisiae deletion strains, locus YNL067W, strain RPL9B, stronger effect = lower value 1.02 | S. cerevisiae deletion strains, locus YNL071W, strain lat1, stronger effect = lower value 0.997 | S. cerevisiae deletion strains, locus YNL128W, strain TEP1, stronger effect = lower value 1.01 | S. cerevisiae deletion strains, locus YNL153C, strain GIM3, stronger effect = lower value 1.01 and 1.02 | S. cerevisiae deletion strains, locus YNL175C, strain NOP13, stronger effect = lower value 0.993 | S. cerevisiae deletion strains, locus YNL197C, strain WHI3, stronger effect = lower value 0.982 | S. cerevisiae deletion strains, locus YNL209W, strain ssb2, stronger effect = lower value 0.995 | S. cerevisiae deletion strains, locus YNL224C, strain SQS1, stronger effect = lower value 0.988 | S. cerevisiae deletion strains, locus YNL233W, strain BNI4, stronger effect = lower value 1.01 | S. cerevisiae deletion strains, locus YNL248C, strain rpa49, stronger effect = lower value 0.996 | S. cerevisiae deletion strains, locus YNL250W, strain rad50, stronger effect = lower value 1.02 | S. cerevisiae deletion strains, locus YNL271C, strain bni1, stronger effect = lower value 1.01 | S. cerevisiae deletion strains, locus YNL298W, strain CLA4, stronger effect = lower value 1.02 | S. cerevisiae deletion strains, locus YNL307C, strain MCK1, stronger effect = lower value 1.03 | S. cerevisiae deletion strains, locus YNL322C, strain KRE1 (second series), stronger effect = lower value 0.998 | S. cerevisiae deletion strains, locus YNL322C, strain KRE1, stronger effect = lower value 1 | S. cerevisiae deletion strains, locus YNR049C, strain mso1, stronger effect = lower value 0.994 | S. cerevisiae deletion strains, locus YNR052C, strain pop2, stronger effect = lower value 1.02 | S. cerevisiae deletion strains, locus YOL006C, strain TOP1, stronger effect = lower value 1.04 | S. cerevisiae deletion strains, locus YOL012C, strain htz1 1.04 | S. cerevisiae deletion strains, locus YOL147C, strain pex11, stronger effect = lower value 1.02 | S. cerevisiae deletion strains, locus YOR001W, strain rrp6, stronger effect = lower value 0.995 | S. cerevisiae deletion strains, locus YOR061W, strain CKA2, stronger effect = lower value 1.01 | S. cerevisiae deletion strains, locus YOR069W, strain VPS5, stronger effect = lower value 1 | S. cerevisiae deletion strains, locus YOR070C, strain gyp1, stronger effect = lower value 0.998 | S. cerevisiae deletion strains, locus YOR080W, strain dia2, stronger effect = lower value 0.987 | S. cerevisiae deletion strains, locus YOR083W, strain WHI5 (second series), stronger effect = lower value 1.01 | S. cerevisiae deletion strains, locus YOR083W, strain WHI5, stronger effect = lower value 0.993 | S. cerevisiae deletion strains, locus YOR106W, strain vam3, stronger effect = lower value 1.01 | S. cerevisiae deletion strains, locus YOR136W, strain idh2, stronger effect = lower value 1.01 | S. cerevisiae deletion strains, locus YOR144C, strain elg1, stronger effect = lower value 1.02 | S. cerevisiae deletion strains, locus YOR184W, strain ser1, stronger effect = lower value 1.03 | S. cerevisiae deletion strains, locus YOR265W, strain rbl2, stronger effect = lower value 0.994 | S. cerevisiae deletion strains, locus YOR270C, strain vph1, stronger effect = lower value 1.02 | S. cerevisiae deletion strains, locus YOR290C, strain snf2, stronger effect = lower value 0.996 | S. cerevisiae deletion strains, locus YOR316C, strain cot1, stronger effect = lower value 1.01 | S. cerevisiae deletion strains, locus YPL051W, strain arl3, stronger effect = lower value 0.999 | S. cerevisiae deletion strains, locus YPL055C, strain LGE1, stronger effect = lower value 1.03 | S. cerevisiae deletion strains, locus YPL078C, strain atp4, stronger effect = lower value 0.997 | S. cerevisiae deletion strains, locus YPL106C, strain sse1, stronger effect = lower value 0.985 | S. cerevisiae deletion strains, locus YPL240C, strain hsp82, stronger effect = lower value 0.982 | S. cerevisiae deletion strains, locus YPL241C, strain CIN2, stronger effect = lower value 1.01 and 0.991 | S. cerevisiae deletion strains, locus YPR119W, strain clb2, stronger effect = lower value 1.02 | S. cerevisiae deletion strains, locus YPR141C, strain kar3, stronger effect = lower value 1.01 | S. cerevisiae deletion strains, locus YPR163C, strain tif3, stronger effect = lower value 1.02 | S. cerevisiae deletion strains, locus YPR167C, strain met16, stronger effect = lower value 1.01 | S. cerevisiae deletion strains, strain wtn01, stronger effect = lower value 1.01 | S. cerevisiae strains, strain wild type, stronger effect = lower value 1.01
